Data from PubChem BioAssay (NCI).
Compounds without any hit were thinned out: in the full panel of roughly 83,000, 20% have a hit.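 Plates (96-well) were seeded with cells, treated with compound at one concentration, and incubated for 48 hours before percent growth was determined.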 Unmarked numbers belong to inactive results. Active and inactive are the calls of the source. Rule for the calls: active = growth percent below 10; inactive = the rest.

Key:
Test in all cases: NCI-60 one-dose screen, 48 h (100 = growth as untreated, 0 = no growth, -100 = all killed)
Conditions in all cases: 10 µM
[1] = tested on: RPMI-8226 leukemia
[2] = tested on: OVCAR-8 ovarian
[3] = tested on: OVCAR-5 ovarian
[4] = tested on: OVCAR-4 ovarian
[5] = tested on: SK-OV-3 ovarian
[6] = tested on: IGROV1 ovarian
[7] = tested on: OVCAR-3 ovarian
[8] = tested on: HS 578T breast
[9] = tested on: NCI/ADR-RES ovarian
[10] = tested on: T-47D breast

Compound	growth [1]	growth [2]	growth [3]	growth [4]	growth [5]	growth [6]	growth [7]	growth [8]	growth [9]	growth [10]
CC1=C(N2CCOCC2)C(N2CCOCC2)=C(C)C(=O)C1=O	105%	97.2%	97.6%	104%	105%	101%	109%	109%	110%	95.1%
O=C1/C(=C\c2ccc(Cl)cc2)CN(C(=S)Nc2ccccc2)C/C1=C\c1ccc(Cl)cc1	-29.8% (active)	-5.17% (active)	-74.1% (active)	-26% (active)	-42.3% (active)	-72.9% (active)	-87.6% (active)	-23.1% (active)	1.25% (active)	-2.82% (active)
Cc1nc2ccccc2c(N)c1-c1cc(C)c2c(C)nc3ccccc3c2n1	-40.9% (active)	-29.4% (active)	32.4%	-64.1% (active)	96.7%	-92% (active)	-96.6% (active)	-32.3% (active)	43.8%	-20.4% (active)
COc1ccc(-c2nc3ccccn3c2-c2nnc(-c3cc(OC)c(OC)c(OC)c3)o2)cc1	75.1%	35.5%	82.7%	64.8%	44.3%	87%	40.4%	82.2%	63.7%	48%
O=C(N/N=C\c1cc(Cl)ccc1[N+](=O)[O-])c1ccco1	109%	101%	118%	105%	130%	127%	107%	100%	100%	83.7%
COc1ccc(-c2cc(-c3ccc(N(C)C)cc3)c(C#N)c(N3CCCC3)n2)cc1	38.7%	83.3%	64.8%	81.4%	72.7%	64.9%	105%	103%	61.8%	67%
COc1cc(Nc2ccnc(NCCNc3ccnc4cc(Cl)ccc34)n2)cc(OC)c1	-42.7% (active)	45.4%	43.9%	42.4%	75.1%	23.6%	56.8%	63.7%	67.9%	15.5%
Nc1c(C(=O)Nc2cccc(Br)c2)sc2nc3c(cc12)C(O)CCC3 (stereo not given)	14.7%	30.6%	60.4%	65.8%	21.8%	27.9%	-18.2% (active)	28.3%	24.5%	47.4%
c1ccc([I+]c2ccccc2)cc1	46.7%	39.2%	85.2%	66%	68.7%	45.6%	62.7%	116%	91.5%	76.8%
COc1cc(Cl)cc(-c2nn(-c3cccc(NC(=O)Nc4cc(C(F)(F)F)cc(C(F)(F)F)c4)c3)cc2-c2ccncc2)c1	-17.5% (active)	-2.46% (active)	21.6%	11.9%	6.84% (active)	23%	-1.62% (active)	5.82% (active)	2.37% (active)	6.56% (active)
CN(C)N=Nc1nn(C(=O)Nc2ccc(Cc3ccccc3)cc2)c2ccccc12	47.5%	48.8%	71%	52.1%	102%	84.8%	45.7%	100%	46.6%	24.3%
O=C(Nc1ccc(CN2CCc3nc4cc(O)c(O)cc4cc32)cc1)c1ccc(Cl)c(Cl)c1	103%	106%	106%	117%	106%	102%	104%	102%	106%	88.6%
O=C(Nc1ccc(CO)cc1)c1ccccc1Nc1ccnc(C(F)(F)F)c1	89%	98.3%	104%	98.2%	101%	101%	110%	93.7%	102%	86.9%
O=C1OCC2=C1C(c1cccc(Cl)c1)c1cc3c(cc1N2CCO)CCC3 (stereo not given)	17.3%	4.21% (active)	46.1%	50.4%	23.5%	15.9%	-54.2% (active)	-1.05% (active)	-23% (active)	66.1%
C#Cc1ccc(-n2c(/C=C/c3cc(OC)cc(OC)c3)nc3ncccc3c2=O)cc1	25.1%	66.8%	129%	60.2%	68.1%	91.9%	76.4%	88%	77.1%	71.8%
Cn1c([N+](=O)[O-])cnc1/C=C1\Oc2ccc(Cl)cc2C1=O	0.916% (active)	-17.3% (active)	-20.4% (active)	-4.09% (active)	-10.2% (active)	-19.3% (active)	-26.8% (active)	-24.1% (active)	2.61% (active)	78.1%
COc1ccc(-c2nc(-c3nc4ccc(OC)cc4[nH]3)cc3c2[nH]c2ccccc23)cc1	-28.2% (active)	17.5%	90%	52.8%	99.2%	21.1%	51.9%	18.8%	32.9%	25.5%
CCCCCCNC(=O)Oc1ccc(/C(=C(/CC)Cc2ccccc2)c2ccc(OCCN3CCCCC3)cc2)cc1	68.2%	81.6%	94%	69.9%	86.3%	91.1%	87.8%	83.5%	81.8%	51.3%
CCC(=O)N1C/C(=C/c2ccc(Cl)cc2)C(=O)/C(=C/c2ccc(Cl)cc2)C1	-37% (active)	1.63% (active)	2.37% (active)	8.11% (active)	-34.8% (active)	-66.1% (active)	-47.2% (active)	22.2%	14.9%	26%
Nc1c(C(=O)Nc2cccc3ccccc23)sc2nc3c(cc12)C(=O)CCC3	15.7%	21%	40.3%	47.7%	5.64% (active)	23.7%	-26.7% (active)	14.2%	2.15% (active)	47.5%
Clc1ccccc1N=Cc1ccc2c(c1)OCO2	96.2%	103%	105%	104%	108%	111%	116%	117%	106%	109%
COc1cc(-c2cc(/C=C3\C(=O)Nc4ccccc43)[nH]n2)cc(OC)c1OC	24.3%	40.8%	77.6%	42%	87.5%	43%	57.8%	49.6%	35.2%	20.9%
COc1ccc2c(c1)O/C(=C\c1ccc([N+](=O)[O-])o1)C2=O	-10.7% (active)	-8.18% (active)	12.4%	-1.31% (active)	67.6%	-14.2% (active)	-8.36% (active)	21.4%	16%	-0.109% (active)
CCOC(=O)C(CSC(c1ccccc1)(c1ccccc1)c1ccccc1)NC(=O)C(CSC(c1ccccc1)(c1ccccc1)c1ccccc1)NC(c1ccccc1)(c1ccccc1)c1ccccc1 (stereo not given)	105%	95.6%	106%	105%	109%	115%	119%	99.5%	109%	108%
COc1ccc2c(c1)O/C(=C\c1ncc([N+](=O)[O-])n1C)C2=O	-1.22% (active)	-20.8% (active)	-14.7% (active)	-11.6% (active)	-15.9% (active)	-25% (active)	-24.8% (active)	-21.1% (active)	1.07% (active)	76.5%
COc1cc(-c2cc(/C=C/C(=O)c3ccc(F)c(F)c3)[nH]n2)cc(OC)c1OC	22.6%	58.1%	76%	40.1%	90%	73.1%	49.6%	61.3%	63.5%	53.6%
Nc1nc(-c2ccccc2Cl)cc(-c2ccc(Cl)cc2Cl)n1	35.2%	71.2%	96.2%	79.6%	93%	74.7%	85.2%	61.9%	79.8%	63.7%
O=C1/C(=C\c2ccc(F)cc2)CN(C(=O)c2ccccc2)C/C1=C\c1ccc(F)cc1	-19.5% (active)	3.54% (active)	78.6%	27.3%	74.6%	21.8%	11.3%	28.1%	24.8%	57%
